# NSD2 inh – NSD2 (human) methyltransferase inhibition; O96028; NSD2 peptide methylation, AlphaScreen, 120 min; inhibition, % at 12.5 µM; hit rate 0.54% among 310,000; in the data active = inhibition above about 50%
# MITF TRPM1 inh – reduces MITF-dependent TRPM1 promoter luciferase signal. SK-MEL-5 TRPM1 promoter luciferase, 24 h. inhibition, % at 12.5 µM. hit rate 0.83% among 330,000. AID 488899;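 active = mean inhibition across replicates of 60% or more, whatever share of single replicates reaches that level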
# Wnt act – activates Wnt/beta-catenin signaling in a reporter cell assay. activation, % at 9.35 µM. AID 743398. activator, plate reader. hit rate 1.2% among 300,000; in the data active = activation above about 30%, passing the limit was not always enough;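 also: 0% = neutral control wells and 100% = positive control wells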
# MITF TRPM1 HTS – increases MITF-driven TRPM1 promoter luciferase signal; SK-MEL-5 TRPM1-promoter luciferase, 24 h; % of positive control, neutral wells = 0; activation, % at 12.5 µM; hit rate 0.75% among 300,000; AID 588334;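 active = mean activation of at least 80% with every replicate also reaching 80%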;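 also: 0% = neutral control wells and 100% = parthenolide positive control wells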
# PfHsp90 yeast 2 – inhibits growth of yeast expressing Plasmodium falciparum Hsp90 | S. cerevisiae expressing PfHsp90, BacTiter-Glo ATP, 48 h; yeast lacking PDR1 and PDR3 efflux regulators | hit rate 0.32% among 310,000 | inhibition, % at 9.4 µM;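 active = every replicate shows inhibition above about 80%, whatever the replicate mean, limit read from the data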;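 also: 0% = DMSO neutral controls and 100% = 20 µM radicicol positive controls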
# Glyco luc inh – N-linked glycosylation inhibition; D54 ERlucT glycosylation luciferase reporter, 24 h; percent of 100 nM tunicamycin response; reporter increase, % at 12.5 µM; hit rate 0.23% among 360,000; AID 588692;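 active = mean luciferase reporter signal, scaled so untreated is 0 and the glycosylation-blocking control 100, at or above a set limit in every replicate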;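 also: luciferase carries N-glycosylation sites so blocking glycosylation raises the light; 0% = median of neutral control wells and 100% = median of 100 nM tunicamycin wells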
# AlphaScreen art – interferes with AlphaScreen signal, flagging NSD2 false positives; shares compounds with NSD2 inh; AlphaScreen artifact counterscreen, preloaded methylated H4 peptide; AC35, µM (top dose mostly 10 µM), for inactives: top-dose activity change, negative = signal loss; hit rate 9.4% among 1,500; call rule not given here
# Starred values were filed as active, the others as inactive; nt = not tested or not shown. Most compounds without a hit are left out; they make up all but 2.9% or so of the library.
SMILES,NSD2 inh,MITF TRPM1 inh,Wnt act,MITF TRPM1 HTS,PfHsp90 yeast 2,Glyco luc inh,AlphaScreen art
Cc1cccc(N2CCN(S(=O)(=O)c3c(C)nc4scc(C)n4c3=O)CC2C)c1 (stereo unspecified),105.0*,-5.6,-2.0,8.9,-7.9,-1.3,1.2%
O=C(/C=C/NCc1cccnc1)c1ccc(Br)cc1,2.6,-35.5,19.2,34.8,-0.1,-0.2,nt
CCNC(=O)Cc1ccc(NS(=O)(=O)c2ccc(F)cc2)cc1,109.1*,1.2,nt,-0.5,nt,-0.9,-1.7%
Cc1ccc(-c2csc(CC(N)=O)n2)cc1,-4.3,0.0,3.5,-2.0,-5.4,2.2,nt
NC(=S)NN=Cc1ccc(-c2ccc(S(=O)(=O)Nc3ncccn3)cc2)o1,144.6*,-2.2,1.7,-2.5,17.3,0.2,-7.7%
O=Nc1ccc(O)c2ncccc12,64.2*,40.7,-24.9,-38.7,7.2,8.6,1.4%
O=S(=O)(O)c1cccc2c(N=Nc3ccc(O)c4ncccc34)cccc12,66.2*,12.7,nt,-11.5,-4.0,-0.9,-13.3%
COc1cccc(/C=C2\CCC(C3CCCC3)C2=O)c1 (stereo unspecified),-3.6,-60.3,29.7,59.4,6.2,-6.0,nt
CCOC(=O)C1=C(C)OC2(O)c3ccccc3C(=O)C12O (stereo unspecified),107.0*,nt,-3.7,nt,nt,1.9,0.9%
Cc1ccc(C(=O)/C=C/c2ccc(-c3ccc(C)cc3)o2)cc1,4.5,-1.0,-3.3,-0.4,-107.6,18.9,nt
COc1ccc(CCNC(=O)Nc2ccc3c(c2)c(=O)n(C)n3CC=C(C)C)cc1OC,52.0*,nt,2.2,nt,nt,0.1,-2.9%
Cc1cc(C)nc(/N=C2\NC(=O)CC(C(=O)O)N2c2ccc(C)c(C)c2)n1 (stereo unspecified),2.7,7.2,-0.2,-5.5,-5.5,3.0,nt
CCOc1ccc2nc(SCC(=O)NCc3ccco3)sc2c1,129.4*,-15.6,-3.9,17.0,nt,-0.9,-2.2%
CCN=C1NC(c2ccccc2C(F)(F)F)C(C(=O)OC)=C(C)N1Cc1ccc(C(F)(F)F)cc1 (stereo unspecified),-0.3,nt,-4.0,nt,nt,nt,nt
O=C(Cc1c[nH]c2ccccc12)Nc1ccc(Nc2cccnc2)c(-c2ccc(F)c(F)c2)c1,nt,nt,4.5,nt,nt,nt,nt
Cc1ccccc1NC1=NC(=S)N(CC(N)=O)C12CCOC(C)(C)C2 (stereo unspecified),-1.6,3.9,-1.5,nt,7.8,3.4,nt
Cc1ccccc1-n1c(C)cc(/C=C(\C#N)C(=O)NCC2CCCO2)c1C (stereo unspecified),3.3,-57.8,8.5,61.3,1.7,-8.0,nt
CCOc1ccc(C(=O)N[C@H](C(=O)N2CCN(c3ncccn3)CC2)C(C)C)cc1,3.4,nt,0.2,nt,nt,-0.2,nt
